This is part of a sample that, as a whole, favours compounds with a hit. Of some 83,000 tested, about 20% had one in any assay.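 The test compound was applied at a single concentration to cells in 96-well plates for 48 hours, and percent growth was recorded.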 Unmarked numbers belong to inactive results. Activity calls are given as the source filed them. How the source made its calls: active means growth percent below 10; inactive means the rest.
These compounds were tested on HOP-62 NSCLC (assay: NCI-60 one-dose screen, 48 h (100 = growth as untreated, 0 = no growth, -100 = all killed)). Settings: 10 µM unless noted.
`CCC1S/C(=N\N=C(/C)c2ccco2)N(c2ccccc2)C1=O` (centres undefined) was tested, and the growth was 106%.
`C#C[C@H](O)/C=C/CCCCCCC#C[C@H](O)CC[C@@H](O)C#CCCCCCC/C=C/[C@@H](O)C#C` showed a growth of 85.3%.
`O=[N+]([O-])c1cccc2cc(S(=O)(=O)O)ccc12` was tested, and the growth was 98.8%.
In the case of `Nc1ccc(S(=O)(=O)Nc2cc(I)cc(I)c2)cc1`, the growth is reported as 91.1%.
`O=C(Nc1ccc(-n2cc(-c3ccncc3)c(-c3ccc(O)c(Cl)c3)n2)cc1)Nc1cc(C(F)(F)F)cc(C(F)(F)F)c1` gave a growth of 71.5%.
In the case of `O[C@@H]1CCO[C@H](c2ccc3ccccc3c2)C1`, the growth is reported as 99.5%.
`COc1cc(Cn2cc3c(c2)-c2onc(CO)c2CC3)cc(OC)c1OC` showed a growth of 85.7%.
With `CN(C)CCS(=O)(=O)Nc1cc(-c2ccc3ncnc(Nc4ccc(F)c(Cl)c4)c3c2)cnc1Cl` the growth was -5.38% (active).
`CCN(CC)c1ccc(C2CC(c3cc(OC)c(OC)c(OC)c3)=NN2)cc1` (centres undefined) gave a growth of 34.7%.
With `CCn1cc(C(=O)O)c(=O)c2cc(F)c(N3CCN(CC(=O)Nc4ccc(C(C)=O)cc4)CC3)cc21` the growth was 101%.
`CCOc1ccc(-n2c(-c3cc(OC)c(OC)c(OC)c3)nnc2-c2ccc(OC)cc2N)cc1` gave a growth of 78.3%.
Compound `COc1ccc(/C(=C/c2cc(OC)c(OC)c(OC)c2)[N+](=O)[O-])cc1` has a growth of 68.3%.
`O=C(Nc1cccc([N+](=O)[O-])c1)Nc1cccc([N+](=O)[O-])c1` showed a growth of 88.2%.
Work on `COc1ccc(-c2nn(-c3ccc(NC(=O)Nc4cc(C(F)(F)F)cc(C(F)(F)F)c4)cc3)cc2-c2ccncc2)cc1Cl` yielded a growth of 19.5%.
`O=c1c2ccccc2sc2c(NCCCNCCO)nc3ccccc3c12` gave a growth of 36.5%.
`O=C(NNC(=O)c1ccc([N+](=O)[O-])cc1)c1ccc([N+](=O)[O-])cc1` showed a growth of 90.8%.
Work on `CCN(CC)C(=O)C1CCN(C(=O)c2ccccc2)CC1` yielded a growth of 93.3%.
In the case of `O=S(=O)(O)c1ccc(F)cc1`, the growth is reported as 92.6%.
`Cc1cc(SCc2ccc(Cl)cc2Cl)nc(SCc2ccc(Cl)cc2Cl)n1` gave a growth of 108%.
Work on `CCOC(=O)c1noc2c1CCc1cn(Cc3cc(OC)cc(OC)c3)cc1-2` yielded a growth of 95.6%.
Compound `CC(C)(C)C(=O)Nc1nc2c(s1)CCc1ccn(S(=O)(=O)c3ccccc3)c1-2` has a growth of 93.4%.
Work on `CCCCCCCCCCCCCCCCNc1ccccc1` yielded a growth of 105%.
Work on `Cc1nc(N)nc(SCc2ccccc2)c1Br` yielded a growth of 83.1%.
Compound `O=S(c1ccccc1)c1ccc2nnnn2n1` (centres undefined) has a growth of 108%.
`O=C1COc2ccccc2C(=O)N1CCCCN1CCCCC1` showed a growth of 78.2%.
Compound `O=C(COc1ccc(Cl)cc1Cl)N1N=C(c2ccc(Cl)cc2Cl)CC1(O)c1cc(F)c(Cl)cc1Cl` (centres undefined) has a growth of 105%.
With `CC(CCC(=O)O)[C@H]1CCC2C3C(=O)C[C@@H]4CC(=O)CC[C@]4(C)C3CC(=O)[C@@]21C` (some centres undefined) the growth was 112%.
In the case of `COc1ccc(-c2nn(-c3ccc(NC(=O)Nc4ccc(Cl)c(C(F)(F)F)c4)cc3)cc2-c2ccncc2)cc1Cl`, the growth is reported as -0.289% (active).
`O=C1COc2ccccc2C(=O)N1CCCCNc1ccccc1` gave a growth of 73.5%.
Work on `O=C1CCC(c2c(O)cc(O)c3c(=O)c(O)c(-c4ccc(O)c(O)c4)oc23)N1` (centres undefined) yielded a growth of 84.3%.
For `CCCCCCCCCCCCCCCC(=O)NS(=O)(=O)OC[C@H]1O[C@@H](n2cnc3c(N)ncnc32)[C@H](O)[C@@H]1O`, the growth was -25% (active).
For `CN(CCNCc1ccccn1)CCNCc1ccccn1`, the growth was 4.07% (active).
Work on `CCN(CC)CCNCC(O)Cc1ccc(OC)cc1` (centres undefined) yielded a growth of 102%.
`CN1CCN(Cn2nc(-c3cc(Cl)cc(Cl)c3Cl)n(/N=C/c3ccc(Cl)cc3)c2=S)CC1` gave a growth of 95%.
`Cn1cnc([N+](=O)[O-])c1N1c2ccncc2Sc2ccncc21` gave a growth of 93.3%.
For `O=C(O)c1cccc2oc(-c3ccccc3O)nc12`, the growth was 43.6%.
Compound `Nn1c(CN2CCN(c3cc4c(cc3F)c(=O)c(C(=O)O)cn4C3CC3)CC2)n[nH]c1=S` has a growth of 96.4%.
`Cc1ccc2nc(-c3ccc(-n4on4-c4ccc(/C=C/c5ccc(-n6on6-c6ccc(-c7nc8ccc(C)cc8s7)cc6)cc5S(=O)(=O)O)c(S(=O)(=O)O)c4)cc3)sc2c1` gave a growth of 121%.
For `CC(C)(C)NCC(O)COc1c(Br)c(Br)c(Br)c2c1OC(C)(C)C2` (centres undefined), the growth was -84.9% (active).

— PubChem BioAssay (NCI)
